Test results: PubChem BioAssay (NCATS)
Inconclusive results are not listed. Active and inactive are the calls of the source. Unless noted, the call rests on the fitted dose curve; in most records, active means well fitted curve in the direction sought with a large enough effect; inconclusive means small, poorly fitted or top-dose-only effect, or another doubt; inactive means no such curve, though single readings can be large; an effect the other way counts as inactive or inconclusive.

Tests used:
[1] = High Content Imaging Cell-Based qHTS for Inhibitors of the mTORC1 Signaling Pathway in MEF Cells (AID 2667); details: series mostly up to 38.3 µM;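 further: Tsc2-/- p53-/- MEFs stably re-expressing wild-type Tsc2 exposed 24 h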
Procedure, shortened: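 Tsc2-/-, p53-/- MEFs stably re-expressing WT Tsc2, grown in DMEM + 10% FBS, were treated with compounds for 24 hrs at 37 degree Celsius, fixed, and stained with Alexa-488 phospho-rpS6 Ser235/236 antibody plus Hoechst; results given as % positive cells.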

[2] = Cytometry Cell-Based qHTS for Inhibitors of the mTORC1 Signaling Pathway in MEF cells (AID 2668); details: mTORC1 pathway readout; series mostly up to 38.3 µM;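 further: Tsc2-/- p53-/- mouse embryonic fibroblasts stably re-expressing wild-type Tsc2; percent cells positive for phospho-rpS6 Ser235/236 relative to propidium iodide stain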
Procedure, shortened: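 MEFs (Tsc2-/-, p53-/- stably expressing WT Tsc2) treated 24 h at 37 degree Celsius, fixed, stained with Alexa-488 anti-phospho-rpS6 Ser235/236 and propidium iodide; Acumen laser scanning. Reported as % positive cells, phospho-S6 normalized to PI.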

[3] = Validation screen for small molecules that induce DNA re-replication in MCF 10A normal breast cells (AID 463097); details: MCF 10A cells, DNA re-replication phenotype imaging; series mostly up to 46.1 µM; further: nearly all actives have a fitted effect of over 60% in size
Procedure, shortened: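 MCF 10A cells exposed to compound 48 hr at 37 C, 5% CO2, then Hoechst-stained 40 min. Laser-scanning imaging of nuclear DNA content (405 nm ex, 500-530 nm em); re-replication scored as rise in nuclei with elevated fluorescence intensity.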

[4] = target: Ubiquitin carboxyl-terminal hydrolase 2 (Homo sapiens) (UniProt O75604); assay: qHTS Validation Assay for Inhibitors of Ubiquitin-specific Protease USP2a Using CHOP2 as the Reporter (AID 463106); details: USP2a cleavage of CHOP2 reporter, enzymatic; series mostly up to 38.3 µM
Procedure, shortened: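 Readout was coupled fluorescence (Ex 485/Em 531 nm), read 60 min after adding 25 nM final Ub-CHOP2 and 25 nM reporter substrate. Beforehand, 10 nM final USP2 core had 30 min at RT with compound in pH 8.0 buffer. Curves were fitted after normalization to NEM and flagged for artifacts using time-zero reads.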

[5] = target: DNA polymerase III PolC-type (Bacillus subtilis (strain 168)) (UniProt P13267); assay: qHTS Validation Assay for the Inhibitors of DNA Replication in Gram-Positive Bacteria (AID 485295); details: Gram-positive bacterial DNA replication assay; series mostly up to 57.1 µM;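 further: PicoGreen fluorescence of double-stranded DNA made on primed circular M13 template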
Procedure, shortened: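 Reconstituted B. subtilis Pol III holoenzyme (PolC, beta clamp, SSB, primase) preincubated with compound, then M13Gori single-stranded circular template with dNTPs/NTPs added; room temperature reaction. Stopped with EDTA/PicoGreen; dsDNA fluorescence read, EDTA as full-inhibition control.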

[6] = target: Tumor susceptibility gene 101 protein (Homo sapiens) (UniProt Q99816); assay: qHTS Validation Assay for Iinhibitors of HIV-1 Budding by Blocking the Interaction of PTAP/TSG101 (AID 485342; calls by dose curve); details: TSG101-PTAP binding, fluorescence polarization, 4-point titration; series mostly up to 115 µM
Procedure, shortened: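 Tsg101 binding domain (10 uM) with FITC-labeled PTAP peptide (50 nM) in HEPES pH 7.5 buffer, 20 min at r.t. with compounds. Binding measured by fluorescence polarization.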

[7] = target: Beta-2 adrenergic receptor (Homo sapiens) (UniProt P07550); assay: qHTS validation assay of beta-arrestin-biased ligands of beta2-adrenergic receptor (AID 485366); details: cell-based beta-arrestin recruitment to ADRB2, qHTS; series mostly up to 46.1 µM
Procedure, shortened: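 Agonism was measured as beta-arrestin recruitment to recombinant beta2-AR, releasing tTA to drive luciferase. Cells were exposed for 18 hr at 37 degrees C to a series up to 46 microM. %Activity from corrected luminescence gave concentration-response curves.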

[8] = target: ATP-dependent 6-phosphofructokinase (Trypanosoma brucei brucei) (UniProt O15648); assay: qHTS Validation Assay to Find Inhibitors of T. brucei phosphofructokinase (AID 485368); details: T. brucei PFK enzyme assay, qHTS 7-point titration; at 57.5 µM (top of the series)
Procedure, shortened: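 ADP-Glo luminescence, two-step: residual ATP depleted, then ADP converted to ATP for luciferase. Enzyme 1.25 nM, F6P 0.5 mM, ATP 0.1 mM, pH 8.0 TEA buffer, 45 min RT. Curves fitted and classed by quality and efficacy.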

[9] = target: Thioredoxin reductase 1, cytoplasmic (Rattus norvegicus) (UniProt O89049); assay: qHTS Assay for Substrates of Mammalian Selenoprotein Thioredoxin Reductase 1 (TrxR1) (AID 488772); details: purified TrxR1, NADPH consumption substrate assay; series mostly up to 57.1 µM;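 further: a drop in NADPH fluorescence below the no-compound background marks a TrxR1 substrate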
Procedure, shortened: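 In this dual-purpose format, potential substrates are identified from the first fluorescence read after selenite addition, not from the 8-minute delta. Rat enzyme is preincubated with NADPH and then with compound at ~22 deg C.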

[10] = target: Thioredoxin reductase 1, cytoplasmic (Rattus norvegicus) (UniProt O89049); assay: qHTS Assay for Inhibitors of Mammalian Selenoprotein Thioredoxin Reductase 1 (TrxR1) (AID 488773); details: purified TrxR1 enzyme activity; series mostly up to 57.1 µM;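 further: drop in NADPH fluorescence over an 8 min run after selenite addition; nearly all actives have a fitted effect of over 40% in size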
Procedure, shortened: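 Inhibition is scored from the loss of NADPH fluorescence between first and last reads of an 8-min kinetic run. Selenite (400 uM) was the substrate, added after 15 min compound preincubation at room temperature.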

Measured: outcome

Sequence of Thioredoxin reductase 1, cytoplasmic (Rattus norvegicus) (O89049 whole entry, looked up): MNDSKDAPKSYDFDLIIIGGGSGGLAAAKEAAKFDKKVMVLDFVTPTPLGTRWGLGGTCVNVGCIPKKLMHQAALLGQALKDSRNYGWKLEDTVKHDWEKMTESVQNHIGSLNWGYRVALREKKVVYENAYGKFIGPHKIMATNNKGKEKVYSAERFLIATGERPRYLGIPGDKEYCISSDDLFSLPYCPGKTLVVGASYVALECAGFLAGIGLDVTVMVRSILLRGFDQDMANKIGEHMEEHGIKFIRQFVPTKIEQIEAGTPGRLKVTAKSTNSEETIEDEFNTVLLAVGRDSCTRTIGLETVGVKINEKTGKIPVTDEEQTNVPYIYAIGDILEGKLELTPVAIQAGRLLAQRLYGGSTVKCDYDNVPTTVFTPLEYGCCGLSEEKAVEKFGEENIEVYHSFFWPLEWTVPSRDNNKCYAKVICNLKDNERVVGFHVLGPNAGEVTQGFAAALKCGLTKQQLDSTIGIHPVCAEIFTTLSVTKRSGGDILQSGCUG
Sequence of Beta-2 adrenergic receptor (Homo sapiens) (P07550 whole entry, looked up): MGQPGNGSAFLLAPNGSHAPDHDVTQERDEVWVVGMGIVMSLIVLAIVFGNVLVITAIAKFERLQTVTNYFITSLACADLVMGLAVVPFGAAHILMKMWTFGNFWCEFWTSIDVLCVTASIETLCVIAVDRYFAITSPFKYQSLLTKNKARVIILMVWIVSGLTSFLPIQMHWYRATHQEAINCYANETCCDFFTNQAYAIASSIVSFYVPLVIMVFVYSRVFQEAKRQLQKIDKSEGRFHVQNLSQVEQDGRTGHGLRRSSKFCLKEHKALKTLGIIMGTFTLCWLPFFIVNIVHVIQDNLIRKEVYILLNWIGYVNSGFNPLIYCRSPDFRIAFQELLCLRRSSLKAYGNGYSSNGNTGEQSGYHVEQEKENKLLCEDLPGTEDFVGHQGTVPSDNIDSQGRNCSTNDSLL
Sequence of Tumor susceptibility gene 101 protein (Homo sapiens) (Q99816 whole entry, looked up, the tested form may be a part): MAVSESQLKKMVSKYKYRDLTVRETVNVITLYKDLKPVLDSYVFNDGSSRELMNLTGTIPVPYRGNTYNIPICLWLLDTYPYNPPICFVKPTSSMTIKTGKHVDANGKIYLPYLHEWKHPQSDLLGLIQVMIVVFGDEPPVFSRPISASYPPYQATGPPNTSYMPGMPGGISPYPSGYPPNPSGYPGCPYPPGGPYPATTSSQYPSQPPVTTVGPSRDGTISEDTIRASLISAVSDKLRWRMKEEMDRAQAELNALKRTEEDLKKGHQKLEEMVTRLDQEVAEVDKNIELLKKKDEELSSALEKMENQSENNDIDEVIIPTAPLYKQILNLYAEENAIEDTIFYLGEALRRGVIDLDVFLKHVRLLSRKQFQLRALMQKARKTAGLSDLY
Sequence of DNA polymerase III PolC-type (Bacillus subtilis (strain 168)) (P13267 whole entry, looked up): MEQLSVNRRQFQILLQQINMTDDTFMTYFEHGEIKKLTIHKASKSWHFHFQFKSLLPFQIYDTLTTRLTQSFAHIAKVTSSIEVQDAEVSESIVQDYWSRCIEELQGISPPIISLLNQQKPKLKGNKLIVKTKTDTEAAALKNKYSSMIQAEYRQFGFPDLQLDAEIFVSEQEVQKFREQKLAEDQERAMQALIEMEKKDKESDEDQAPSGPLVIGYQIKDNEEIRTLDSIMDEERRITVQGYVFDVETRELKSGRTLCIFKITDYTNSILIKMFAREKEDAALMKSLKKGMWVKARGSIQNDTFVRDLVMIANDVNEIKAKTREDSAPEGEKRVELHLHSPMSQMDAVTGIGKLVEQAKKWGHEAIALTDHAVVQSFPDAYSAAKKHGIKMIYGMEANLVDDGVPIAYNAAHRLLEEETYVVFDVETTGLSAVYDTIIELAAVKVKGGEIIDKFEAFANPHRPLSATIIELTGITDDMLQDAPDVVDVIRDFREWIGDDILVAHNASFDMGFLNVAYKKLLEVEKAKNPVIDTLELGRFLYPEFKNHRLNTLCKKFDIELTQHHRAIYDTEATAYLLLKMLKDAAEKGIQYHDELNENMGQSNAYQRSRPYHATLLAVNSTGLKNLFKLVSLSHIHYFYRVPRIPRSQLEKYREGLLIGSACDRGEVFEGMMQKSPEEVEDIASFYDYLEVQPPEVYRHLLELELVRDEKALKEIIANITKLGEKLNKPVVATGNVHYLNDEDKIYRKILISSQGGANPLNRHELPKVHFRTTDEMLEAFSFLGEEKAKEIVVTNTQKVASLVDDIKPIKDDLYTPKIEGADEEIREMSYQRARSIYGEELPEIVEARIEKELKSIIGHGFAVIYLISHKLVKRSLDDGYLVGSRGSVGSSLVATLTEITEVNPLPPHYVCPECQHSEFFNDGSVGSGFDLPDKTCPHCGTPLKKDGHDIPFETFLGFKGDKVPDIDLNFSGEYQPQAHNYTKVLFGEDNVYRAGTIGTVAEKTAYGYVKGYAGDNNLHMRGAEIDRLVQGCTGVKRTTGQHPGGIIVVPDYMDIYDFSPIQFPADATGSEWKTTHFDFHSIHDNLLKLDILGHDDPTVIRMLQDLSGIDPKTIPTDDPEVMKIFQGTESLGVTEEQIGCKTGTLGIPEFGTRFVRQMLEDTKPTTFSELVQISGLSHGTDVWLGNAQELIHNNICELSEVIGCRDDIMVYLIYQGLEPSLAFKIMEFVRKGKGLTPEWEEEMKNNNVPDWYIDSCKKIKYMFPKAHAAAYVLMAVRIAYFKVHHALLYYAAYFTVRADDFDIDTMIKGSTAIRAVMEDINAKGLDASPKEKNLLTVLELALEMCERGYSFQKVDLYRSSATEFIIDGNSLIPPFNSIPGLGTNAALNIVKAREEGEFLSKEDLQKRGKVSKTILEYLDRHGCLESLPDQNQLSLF
Sequence of ATP-dependent 6-phosphofructokinase (Trypanosoma brucei brucei) (O15648 whole entry, looked up): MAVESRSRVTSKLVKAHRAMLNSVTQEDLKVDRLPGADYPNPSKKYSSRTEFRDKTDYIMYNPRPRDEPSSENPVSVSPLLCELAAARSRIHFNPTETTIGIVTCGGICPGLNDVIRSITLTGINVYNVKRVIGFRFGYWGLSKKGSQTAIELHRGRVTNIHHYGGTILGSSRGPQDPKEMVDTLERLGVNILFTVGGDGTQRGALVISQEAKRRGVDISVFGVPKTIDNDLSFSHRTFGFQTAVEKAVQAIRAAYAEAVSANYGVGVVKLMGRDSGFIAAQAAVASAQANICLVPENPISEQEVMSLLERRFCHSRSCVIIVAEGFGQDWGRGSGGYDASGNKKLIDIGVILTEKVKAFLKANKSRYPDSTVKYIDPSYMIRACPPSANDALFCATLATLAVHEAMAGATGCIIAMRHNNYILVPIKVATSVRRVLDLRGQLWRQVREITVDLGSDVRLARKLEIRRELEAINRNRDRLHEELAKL
Sequence of Ubiquitin carboxyl-terminal hydrolase 2 (Homo sapiens) (O75604 whole entry, looked up): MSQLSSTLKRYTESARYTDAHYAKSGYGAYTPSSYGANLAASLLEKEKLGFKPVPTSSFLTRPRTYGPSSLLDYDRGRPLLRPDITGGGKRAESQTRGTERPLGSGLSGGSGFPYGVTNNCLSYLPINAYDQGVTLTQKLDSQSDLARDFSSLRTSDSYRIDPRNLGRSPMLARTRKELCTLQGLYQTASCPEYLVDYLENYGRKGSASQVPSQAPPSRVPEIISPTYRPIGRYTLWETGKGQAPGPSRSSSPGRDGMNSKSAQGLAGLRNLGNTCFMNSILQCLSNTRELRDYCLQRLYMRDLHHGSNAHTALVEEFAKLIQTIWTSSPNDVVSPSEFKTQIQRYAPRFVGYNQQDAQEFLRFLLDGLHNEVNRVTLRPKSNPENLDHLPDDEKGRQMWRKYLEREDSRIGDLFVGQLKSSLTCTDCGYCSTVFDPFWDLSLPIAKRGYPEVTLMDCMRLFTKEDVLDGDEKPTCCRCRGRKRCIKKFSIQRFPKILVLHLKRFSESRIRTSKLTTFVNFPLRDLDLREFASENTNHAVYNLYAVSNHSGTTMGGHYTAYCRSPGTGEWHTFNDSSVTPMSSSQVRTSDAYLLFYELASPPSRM

CN1Cc2c(N)cccc2C(c2ccccc2)C1 (stereo unspecified)
inactive: all assays above

CC[N+](C)(C)Cc1ccccc1Br
inactive: [3]
